Experimental data taken from PubChem BioAssay (Tox21).
Where “and” joins values, the source holds several entries; their conditions need not be identical. Equal values may be shown once. Inconclusive results are not listed. Unmarked numbers belong to inactive results. Calls of active or inactive are those of the source. Calls come from the whole dose curve; as a rule, active = well fitted cell-killing curve with a large enough effect in the repeat runs; inconclusive = weak or mixed curves, or effect the other way; inactive = no such curve, though single readings can be large or run the other way.

experiment: qHTS assay to identify small molecule agonists of the farnesoid-X-receptor (FXR) signaling pathway - cell viability counter screen (AID 743218); conditions: FXR-bla HEK293T viability, CellTiter-Glo luminescence, 16 h; series mostly up to 62.6 µM; viability change, negative = cytotoxic: at the top concentration; note: nearly all actives have a fitted effect of over 45% in size
Excerpt: U.S. Tox21 Program National Center for Advancing Translational Sciences [NCATS] NIH Chemical Genomics Center [NCGC] U.S. Environmental Protection Agency [EPA] National Institutes of Environmental Health Sciences [NIEHS] National Toxicology Program [NTP] U.S. Food and Drug Administration [FDA] Tox21 Assay Overview: The farnesoid-X-receptor (FXR), a nuclear hormone receptor, is highly expressed in liver, intestine, kidney and adrenal cortex. Natural ligands of FXR are the bile acids (Cholic acid, Chenodeoxy cholic acid etc). FXR is an important regulator of diverse metabolic pathways, including the bile acid homeostasis, lipid and glucose metabolisms. FXR regulates the expression of target genes by binding either as a monomer or as a heterodimer with the retinoid X receptor (RXR). Numerous studies have reported that FXR exerts protective function during cholestasis, diabetes, liver regeneration, and cancer. To identify compounds that activate FXR signaling, GeneBLAzer FXR-UAS-bla HEK 293T cell line (Invitrogen, Carlsbad, CA) containing a beta-lactamase reporter gene under the control of a UAS response element was used to screen the Tox21 10K compound library. The cytotoxicity of the Tox21 compound library against the FXR-bla cell line was tested in parallel by measuring the cell viability using CellTiter-Glo assay in the same wells.
Tox21 Assay Protocol Summary: FXR-bla cells were dispensed at 5000 cells/5uL/well in 1536-well black wall/clear bottom plates using a Multidrop Combi (Thermo Fisher Scientific, Waltham, MA) dispenser. After the assay plates were incubated at 37 C and 5% CO2 for 5 h, 23 nL of compounds dissolved in DMSO, positive controls or DMSO only was transferred to the assay plate by a Pintool station (Kalypsys, San Diego, CA). The assay plates were incubated at 37C for 16 h. After 1 uL of LiveBLAzerTM B/G FRET substrate was added using a Bioraptr Flying Reagent Dispenser (FRD) workstation (Beckman Coulter, Indianapolis, IN), the plates were incubated at room temperature for 2 h, and fluorescence intensity was measured by an Envision plate reader (PerkinElmer, Shelton, CT). For cell viability readout that measures cytotoxicity, 4uL/well of CellTiter-Glo reagent was added into the assay plates using a Bioraptr FRD. After 30 min incubation at room temperature, the luminescence intensity in the plates was measured using a ViewLux plate reader (PerkinElmer).
% is set by controls: 0 for no effect and ±100 for the full control effect; potency is the fitted concentration of half-maximal effect.

Compound | Potency | viability change, negative = cytotoxic
O=C1c2ccccc2C(=O)C1C(=O)C(c1ccccc1)c1ccc(Cl)cc1 (stereo not given) | 38.9 µM (active) | 
CCCOCC(=Nc1ccc(Cl)cc1C(F)(F)F)n1ccnc1 | 17.4 µM (active) | 
ClCc1ccc(Cl)cc1Cl |  | 3.07%
Cn1cc(C2=C(c3cn(C4CCN(Cc5ccccn5)CC4)c4ccccc34)C(=O)NC2=O)c2ccccc21 | 16.8 µM (active) | 
COc1ccc(OC)c(CC(C)N)c1 (stereo not given) |  | -0.891% [at 81.1 µM]
CC(=O)[O-].CC(=O)[O-].O.O.[Cd+2] | 1.53 µM (active) | 
CCOC(=O)OC1=C(c2cc(C)ccc2C)C(=O)NC12CCC(OC)CC2 (stereo not given) |  | 6.58%
N#C/C=C/C#N | 51.3 µM (active) | 
CCOC(=O)C1(c2ccccc2)CCN(CCC(C#N)(c2ccccc2)c2ccccc2)CC1 |  | -18.2%
CCCCCCCCCC[N+](C)(C)CCCCCCCCCC | 49 µM (active) | 
N#CCCSCCC#N |  | 0.113%
C[C@]12Cc3nonc3C[C@@H]1CC[C@@H]1[C@@H]2CC[C@@]2(C)[C@H]1CC[C@]2(C)O |  | -25.1%
CCCCN(CCCC)C(=S)[S-].CCCCN(CCCC)C(=S)[S-].[Zn+2] | 8.7 µM (active) | 
CC1CCC(C(C)C)C(OC(=O)c2ccccc2N)C1 (stereo not given) | 60.8 µM (active) | 
CC(=O)/C=C/c1ccc2c(c1)OCO2 |  | -0.256% [at 81.1 µM]
Nc1ccccc1C(=O)Oc1ccc2ccccc2c1 |  | -0.79%
O=C(NC(=O)c1c(F)cccc1F)Nc1cc(Cl)c(OC(F)(F)C(F)F)c(Cl)c1 |  | -13.9%
C=CC(=O)OCC(COC(=O)C=C)(COC(=O)C=C)COC(=O)C=C | 7.76 µM (active) | 
CN(C)S(=O)(=O)N(SC(F)(Cl)Cl)c1ccccc1 | 38.9 µM (active) | 
C[C@H]1CC[C@@H]2[C@@H](C)[C@H]3[C@H](C[C@H]4[C@@H]5CC=C6CC(O[C@@H]7O[C@H](CO)[C@H](O)[C@H](O[C@@H]8O[C@H](CO)[C@@H](O)[C@H](O)[C@H]8O)[C@H]7O[C@H]7O[C@@H](C)[C@H](O)[C@@H](O)[C@H]7O)CC[C@]6(C)[C@H]5CC[C@]34C)N2C1 (stereo not given in full) | 8.02 µM (active) | 

Compound | Potency | viability change, negative = cytotoxic
CN(C)c1ccc(N=Nc2ccccc2)cc1 |  | 12.8%
[CH3][Hg][Cl] | 13.8 µM (active) | 
FC(F)(F)c1cccc(C2=CCN(CCc3ccc4ccccc4c3)CC2)c1 |  | -8.33%
[Cd+2].[Cl-].[Cl-] | 11.1 µM (active) and 6.16 µM (active) | 
CC(=O)[O-].CC(=O)[O-].[Hg+2] | 1.1 µM (active) | 
CCOP(=S)(OCC)OC(Cl)C(Cl)(Cl)Cl (stereo not given) |  | -10.5%
O=[N+]([O-])c1ccc2ccc3cccc4ccc1c2c34 |  | -2.87%
N#CSCSC#N | inactive | 
CC(=O)OC1(c2ccccc2)CCN(CCc2ccccc2)CC1 |  | -14.6% [at 81.1 µM]
CC[C@H]1C[C@@H]2C[C@H]3c4[nH]c5ccc(OC)cc5c4CCN(C2)[C@@H]13 |  | 2.04% [at 81.1 µM]
COC(=O)N(C(=O)N1CO[C@@]2(C(=O)OC)Cc3cc(Cl)ccc3C2=N1)c1ccc(OC(F)(F)F)cc1 |  | -6.56%
O=[N+]([O-])c1c2ccccc2cc2ccccc12 |  | -25.9% [at 81.1 µM]
c1ccc2c(c1)[nH]c1cnccc12 |  | -1.1%
C[C@H]1O[C@@H](O[C@H]2[C@@H](O)C[C@H](O[C@H]3[C@@H](O)C[C@H](O[C@H]4CC[C@@]5(C)[C@H](CC[C@@H]6[C@@H]5CC[C@]5(C)[C@@H](C7=CC(=O)OC7)CC[C@]65O)C4)O[C@@H]3C)O[C@@H]2C)C[C@H](O)[C@@H]1O | 0.0311 µM (active) | 
CC[C@H](C)[C@H]1O[C@]2(C=C[C@@H]1C)C[C@@H]1C[C@@H](C/C=C(\C)[C@@H](O[C@H]3C[C@H](OC)[C@@H](O[C@H]4C[C@H](OC)[C@@H](O)[C@H](C)O4)[C@H](C)O3)[C@@H](C)/C=C/C=C3\CO[C@@H]4[C@H](O)C(C)=C[C@@H](C(=O)O1)[C@]34O)O2 | 12.9 µM (active) | 
Cc1cc(C)cc(OP(=O)(Oc2cc(C)cc(C)c2)Oc2cc(C)cc(C)c2)c1 |  | -14.6% [at 81.1 µM]
O=[N+]([O-])O.O=[N+]([O-])O.[Cd] | 12.3 µM (active) | 
COP(=S)(OC)Oc1cc(Cl)c(Br)cc1Cl |  | -0.278%
O=C(O)C1C2CCC(O2)C1C(=O)O (stereo not given) | inactive | 
CC(=O)C(Cl)(Cl)Cl |  | -15.8%
